# Measurements from PubChem BioAssay AID449 (The Scripps Research Institute Molecular Screening Center, 2006).
# Among all 56,000 compounds or so, about 320 (0.57%) were called active.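 How the source made its calls: active means activation above a cutoff set at the mean activation of all tested compounds plus 3 SD (cut at about 54% in these data); inactive means the rest, inconclusive results apart.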 Only a selection was taken, and actives are over-represented in it overall.
# Biological target: Sphingosine 1-phosphate receptor 1 (Homo sapiens) (UniProt P21453)
# Sequence (P21453 whole entry, looked up): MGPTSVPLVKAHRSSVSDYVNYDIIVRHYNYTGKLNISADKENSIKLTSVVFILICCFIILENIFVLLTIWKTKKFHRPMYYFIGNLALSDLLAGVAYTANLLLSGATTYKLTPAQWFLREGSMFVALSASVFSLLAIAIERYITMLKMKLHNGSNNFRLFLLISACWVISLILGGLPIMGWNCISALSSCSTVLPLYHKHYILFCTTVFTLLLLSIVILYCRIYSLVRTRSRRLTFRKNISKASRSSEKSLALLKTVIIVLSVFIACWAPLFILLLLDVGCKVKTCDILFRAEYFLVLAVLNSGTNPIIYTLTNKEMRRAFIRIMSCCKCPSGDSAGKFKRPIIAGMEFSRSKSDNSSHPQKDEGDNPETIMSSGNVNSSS
# Assay: activation or potentiation of human S1P1 signaling – cell-based, primary and confirmation screens, CRE-bla reporter, primary screen (AID 449);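 further: forskolin at 4 µM as EC80 and the EC20 agonist is SEW2871; 100% = SEW2871 at its EC100 plus forskolin at EC80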
# Conditions: S1P1 CRE-bla cells, forskolin, beta-lactamase FRET, potentiator mode, at 9.5 µM, stronger effect = higher value, 100% = saturating reference agonist, 0% = basal, S1P1 agonist co-added at EC20, 2 nM
# [1] = measured here: confirmation screen, triplicate average
Compound,activation,activation [1] [%]
Cc1noc(/C=C/N(C)C)c1S(=O)(=O)N1CCCC(C(=O)NCc2ccco2)C1 (centres undefined),-32.7% (inactive),
COCCCn1c2nc3ccccc3nc2c2c(=O)n(Cc3ccc(Cl)cc3)c(C)nc21,6% (inactive),
CCOc1ncccc1C(=O)OCc1cn2cc(Cl)ccc2n1,-55.2% (inactive),
CCCn1c(O)c(CN2CCCC(C)C2)c(C)c(C#N)c1=O (centres undefined),1% (inactive),
CCOC(=O)C1Cn2c(nc3c(c2=O)C(C)(CC)Cc2ccccc2-3)S1 (centres undefined),-35.4% (inactive),
COc1nc(NCc2ccc(Cl)cc2)nc(OC)n1,-7.3% (inactive),
CCc1ccc(N(CC)c2ncnc3nc[nH]c23)cc1,56.5% (active),57.4
Cc1ccccc1Cn1c(=O)[nH]c2ccccc21,1% (inactive),
CC[C@H]1CN2CCc3cc(OC)c(OC)cc3[C@@H]2C[C@@H]1C[C@H]1NCCc2cc(OC)c(OC)cc21,131% (active),101
CC(=O)N1CCN(c2cccc(C)c2C)CC1,-9.6% (inactive),
CN1C(=O)CC(N2CCN(c3ccccn3)CC2)C1=O (centres undefined),-14.2% (inactive),
Cc1cc(NC(=O)CN2CCCCC2C)nc2c1c(=O)oc1ccccc12 (centres undefined),-16.9% (inactive),
COc1ccc(S(=O)(=O)N2CCN(C(=O)c3cccs3)CC2)cc1OC,15.9% (inactive),
CCn1c(=O)cc(O)c2ccccc21,-26.6% (inactive),
NC(=O)c1ccsc1NC(=O)c1ccco1,1% (inactive),
CC(C)CCNC(=O)CCNS(=O)(=O)c1ccc(Cl)cc1,12.2% (inactive),
CCC1(C)N(O)C(C)(C)C(c2ccc(OC)cc2)=[N+]1[O-] (centres undefined),-9.9% (inactive),
O=c1c(-c2ccc3c(c2)OCCO3)c(C(F)(F)F)oc2cc(O)cc(O)c12,84% (active),95.4
CCOc1ccc2[nH]c(=O)c(CN(CCCO)C(C)=O)cc2c1,2.1% (inactive),
COC(=O)c1sc(NC(=O)c2ccc(OC)cc2OC)nc1C,108% (active),94.2
c1ccc2c(c1)OCC(CNc1ncnc3nc[nH]c13)O2 (centres undefined),23.9% (inactive),
Cc1cc(Cl)ccc1N1C(=O)CC(SCCC(=O)O)C1=O (centres undefined),15% (inactive),
O=C1c2ccccc2C(O)N1Cc1ccccc1Cl (centres undefined),15.2% (inactive),
COc1ccc(OC)c2c1sc(=NC(=O)CN1C(=O)CCC1=O)n2C,-15.9% (inactive),
Cc1ccc(C2c3c(oc4ccc(C)cc4c3=O)C(=O)N2CCCN2CCOCC2)cc1 (centres undefined),3.6% (inactive),

Compound,activation,activation [1] [%]
CNC(=O)c1c(NC(=O)c2ccc(S(=O)(=O)N3CCOCC3)cc2)sc2c1CCC2,-19.6% (inactive),
CCSC(C)CC1C/C(=N/O)c2c(C)noc2C1 (centres undefined),-5.8% (inactive),
O=C(O)CN(Cc1ccco1)S(=O)(=O)c1ccccc1,-18.7% (inactive),
Cc1c2cn[nH]c(=O)c2c(C)n1Cc1ccc(F)cc1,-6.4% (inactive),
O=c1c2ccccc2oc2nc3n(c(=O)c12)CCCS3,-24.6% (inactive),
Cn1c(SCC(=O)N2CCOCC2)nnc1-c1ccc(NC(=O)c2ccccc2F)cc1,2.6% (inactive),
O=C(NCCN1C(=O)C2C3C=CC(C3)C2C1=O)Nc1ccccn1 (centres undefined),1.7% (inactive),
c1ccc(-n2ncc3c2ncn2c(CSc4nc5ccccc5s4)nnc32)cc1,-7.8% (inactive),
CCOC(=O)N1CCN(C(=O)C2CCN(c3ncnc4c3sc3cccc(F)c34)CC2)CC1,96.6% (active),78.6
CCOC(=O)N1CCN(C(=O)C2CCCN(c3ncnc4c3sc3cccc(F)c34)C2)CC1 (centres undefined),-8.7% (inactive),
O=C(Cc1cccs1)N1CCCC(c2nc(-c3ccc(S(=O)(=O)N4CCCC4)cc3)no2)C1 (centres undefined),18.8% (inactive),
O=S(N1CCCCCC1)C12CC3CC(CC(C3)C1)C2 (centres undefined),-13.3% (inactive),
O=S(=O)(NCc1ccccn1)c1ccc(F)cc1,-21.3% (inactive),
COc1cc(-c2noc(C3CCCN(S(=O)(=O)c4cccc(Cl)c4)C3)n2)cc(OC)c1OC (centres undefined),91.7% (active),85.9
CC1Cc2ccccc2N1C(=O)CSc1nnc(-c2ccc(S(=O)(=O)N3CCCCC3)cc2)o1 (centres undefined),-18.5% (inactive),
N#Cc1c2c(c(-c3ccccc3)[nH]c1=O)CCCC2,-28.7% (inactive),
Cc1ccccc1OCC(=O)Nc1ccc(N2CCN(C(=O)C(C)C)CC2)c(Cl)c1,92.5% (active),68.2
Cn1c(=O)[nH]c(=O)c2c1nc(CN1CCN(c3ccccc3F)CC1)n2CCc1ccccc1,-6.4% (inactive),
O=C(CN1CCOc2ccccc21)N1CCC(Cc2ccccc2)CC1,6% (inactive),
CC(=O)Nc1ccc(S(=O)(=O)N2CCN(C3CCCCCCC3)CC2)cc1,-11.9% (inactive),
COc1ccc(CSc2nc(N3CCOCC3)c3c(c2C#N)CC(C)(C)OC3)cc1,-11.9% (inactive),
COc1ncnc2sc3c(c12)CCCC3,-21.1% (inactive),
Cc1noc(C)c1C(=O)OCC(=O)/C=C1\N(C)c2ccccc2C1(C)C,-18.5% (inactive),
Cc1csc(NC(=O)C2CCCN2C(=O)OCC(C)C)n1 (centres undefined),6.7% (inactive),
COc1ccc(C2/C(=C(/O)c3ccc(OC(C)C)cc3)C(=O)C(=O)N2CCCN2CCOCC2)cc1 (centres undefined),10.9% (inactive),

Compound,activation,activation [1] [%]
Cc1nnc(SCC(N)=O)n1CC1CCCO1 (centres undefined),-8.7% (inactive),
CCN1CCN(Cc2c(O)ccc3c(=O)c(-c4ccc(OC)c(OC)c4)c(C(F)(F)F)oc23)CC1,-27.2% (inactive),
Cc1cc(C)c(S(=O)(=O)NCCCN2CCOCC2)cc1Br,3.7% (inactive),
Cc1ccc(-c2nc(CS(=O)CC(=O)N3CCN(c4ncccn4)CC3)c(C)o2)cc1 (centres undefined),-2.4% (inactive),
Cc1cc(OCCN2CCCC2)ccc1C(C)C,-14.6% (inactive),
COc1ccc(OC)c(CNC(=O)CCc2nc(-c3cccs3)no2)c1,9.5% (inactive),
O=C(CCN1C(=O)COc2ccccc21)NCCCN1CCN(c2ccc(F)cc2)CC1,-29.7% (inactive),
CCCOc1ccc(-c2nc(N)n[nH]2)cc1,5.2% (inactive),
CC(C)Oc1ccc(C(=O)Nc2cc(=O)n(C)c(=O)n2C)cc1,-4.5% (inactive),
COC(=O)c1c(-c2ccc(C)cc2)csc1N,23% (inactive),
CCCc1nc(SCC(=O)Nc2ccccc2OC)c2c(=O)n(C)c(=O)n(C)c2n1,-6% (inactive),
O=S(=O)(Nc1ccc2nc(-c3ccco3)[nH]c2c1)c1ccccc1,5.9% (inactive),
COCCn1nnnc1C(c1ccccc1Cl)N1CCN(c2ccccc2OC)CC1 (centres undefined),-15.5% (inactive),
CCC(CC)c1nnc(NS(=O)(=O)Cc2ccccc2)s1,-23.9% (inactive),
N#CCCN1CCN(S(=O)(=O)c2ccc(S(=O)(=O)NC3CCCCC3)cc2)CC1,-9% (inactive),
COc1cc(=O)[nH]c(=O)n1C(=O)Cc1ccccc1,-7.8% (inactive),
CCOC(=O)C1C(=O)C=C(c2ccc(OC)cc2)CC1c1ccco1 (centres undefined),91.1% (active),86.3
O=C(O)c1cccc2c1C(=O)N(C1CCCCC1)C2,-25.1% (inactive),
Cc1ccc2c(c1)c1ncn(CCC3=CCCCC3)c(=O)c1n2C,-12.4% (inactive),
O=C(Nc1c(-c2ccccc2)nc2c(Br)cc(Br)cn12)c1ccco1,17.7% (inactive),
Fc1ccc2[nH]c3c(N4CCSCC4)ncnc3c2c1,73% (active),103
Cc1ccc(S(=O)(=O)C2(S(=O)(=O)c3ccc(C)cc3)CCCC2)cc1,-19.8% (inactive),
CN1CCN(c2ccc(NC(=O)COc3ccc(Cl)cc3Cl)cc2)CC1,-9.3% (inactive),
CCCN1CCN(C(=O)Cn2ncc3ccccc32)CC1,-19.3% (inactive),
Cc1cc(C(=O)N2CCN(c3ccccn3)CC2)c(C)o1,-7.8% (inactive),

Compound,activation,activation [1] [%]
O=C(Cn1cnc2c(cnn2-c2ccc(F)cc2)c1=O)NCCc1ccccc1,-3.5% (inactive),
COc1ccc(OC)c(C(=O)c2coc3ccc(OC)cc23)c1,7.5% (inactive),
COc1ccc(CCNc2ncnc3nc[nH]c23)cc1OC,-11.4% (inactive),
COC(=O)c1ccc2c(=O)n(CC3CCCO3)c(=S)[nH]c2c1 (centres undefined),-12.1% (inactive),
Cn1c(=NC(=O)C2CC2)sc2cc(F)cc(F)c21,0.7% (inactive),
CCOc1ccc(NC(=O)CSc2nc3c(c(=O)n2-c2ccccc2OC)SCC3)cc1,-5.9% (inactive),
COC(=O)c1cc(C(=O)CSc2nc(C)cc(C)n2)ccc1O,-13.3% (inactive),
CN1CCN(c2cc(=O)n(-c3ccc(Cl)cc3)c(=O)[nH]2)CC1,-1.5% (inactive),
FC(F)(F)c1cc(-c2ccco2)nc(N2CCOCC2)n1,-22.2% (inactive),
COc1ccc(OCC(=O)OCC(=O)Nc2ccc(S(=O)(=O)N3CCCCC3)cc2)cc1,-8.9% (inactive),
O=P(O)(CN1CCCCC1)CN1CCCCC1,-3% (inactive),
COC(=O)C(C)n1cnc2c(nnn2-c2cccc(Cl)c2)c1=O (centres undefined),-14.1% (inactive),
Fc1ccc2[nH]c3c(N4CCN(Cc5ccc6c(c5)OCO6)CC4)ncnc3c2c1,106% (active),116
Cc1ccc(C(c2sc3nc(C)nn3c2O)N2CCN(c3ccccc3)CC2)cc1 (centres undefined),-6.2% (inactive),
CCOC(=O)C1C(=O)NC(N2CCN(c3ccccc3)CC2)=NC1c1ccco1 (centres undefined),-4.8% (inactive),
COc1ccccc1NC1=NC2(CCCC2)N=C(N)N1,5.5% (inactive),
CC12COC3(C(=O)Nc4ccc(Cl)cn4)CC1CCC32C (centres undefined),-10.8% (inactive),
Cc1nc2ccc(S(=O)(=O)NC(C(=O)N3CCCCCC3)C(C)C)cc2s1 (centres undefined),-9.8% (inactive),
COc1ccc(-c2ccc(-c3noc(-c4ccncc4)n3)c(OC)n2)cc1,-6.8% (inactive),
c1csc(-c2cn3c(n2)SCC3)c1,-25.6% (inactive),
Cc1c(C(=O)NCC2CCCO2)sc2nc(-c3ccccc3)cn12 (centres undefined),-17.8% (inactive),
CCN1CCCC1CNc1ncnc2c1[nH]c1ccc(F)cc12 (centres undefined),4.2% (inactive),
CCOC(=O)CSC1=C(C#N)C(c2sccc2C)CC(=O)N1 (centres undefined),-11.6% (inactive),
Cc1cc(C)nc(NC(=O)Nc2ccccc2C(F)(F)F)n1,-24.3% (inactive),
